Reference: PubChem BioAssay
Unmarked numbers belong to inactive results. For some assays here: Entries with a potency or affinity are not part of this list. The source made the active and inactive calls. Unless noted, no rule for the calls is given here.

What was measured:
[1] = antimalarial activity against Dd2 strain (AID 2302;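 active = growth inhibition above 50% at the single 2 µM test dose, taken to imply half-maximal potency below 2 µM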;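 also: 0% = DMSO untreated growth and 100% = chloroquine plus artemisinin killed control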); details: P. falciparum Dd2 in RBCs, LDH growth readout, 72 h; at 2 µM; hits give high values
[2] = human hepatoma cell viability loss – ATP luminescence, cytotoxicity control for P. falciparum antimalarial project, primary screen (AID 2303;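 active = inhibition above 50%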;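 also: 0% = DMSO wells and 100% = digitonin-killed cells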); details: HepG2 viability, 24-48 h, at 10 µM, hits give high values
[3] = biological target: L-lactate dehydrogenase (Plasmodium falciparum (isolate CDC / Honduras)) (UniProt Q27743); assay: PfLDH activity inhibition – cell lysate, 3D7 strain, counter-screen for P. falciparum growth inhibition project (AID 2304);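 also: 0% = vehicle and 100% = reference inhibitor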; details: P. falciparum 3D7 crude extract, LDH APAD/NBT absorbance; at 2 µM; hits give high values
L-lactate dehydrogenase (Plasmodium falciparum (isolate CDC / Honduras)), sequence (Q27743 whole entry, looked up): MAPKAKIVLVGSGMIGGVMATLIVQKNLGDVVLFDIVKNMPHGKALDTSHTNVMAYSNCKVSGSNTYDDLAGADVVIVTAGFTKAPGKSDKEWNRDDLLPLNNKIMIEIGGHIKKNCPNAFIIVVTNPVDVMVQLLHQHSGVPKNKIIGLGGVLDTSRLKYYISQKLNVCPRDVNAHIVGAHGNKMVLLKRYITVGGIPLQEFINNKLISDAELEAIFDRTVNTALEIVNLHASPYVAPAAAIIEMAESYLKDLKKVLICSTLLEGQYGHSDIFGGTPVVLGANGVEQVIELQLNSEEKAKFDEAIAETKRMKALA

[4] = inhibition of 3D7 malaria parasite growth – strain 3D7 (AID 2306);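 also: 0% = DMSO wells and 100% = chloroquine plus artemisinin control wells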; details: P. falciparum 3D7 erythrocytic growth, LDH absorbance, 72 h; at 2 µM; hits give high values
[5] = biological target: Calcium-dependent protein kinase 1 (Plasmodium falciparum (isolate 3D7)) (UniProt P62344); assay: PfCDPK1 kinase inhibitors, biochemical, TCAMS library (AID 1159585; cut-off not given, nearly all actives have IC50 up to about 0.98 µM;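 also: inhibitors leave more ATP so luminescence rises with inhibition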); details: recombinant PfCDPK1, Kinase-Glo ATP depletion luminescence
Calcium-dependent protein kinase 1 (Plasmodium falciparum (isolate 3D7)), sequence (P62344 whole entry, looked up): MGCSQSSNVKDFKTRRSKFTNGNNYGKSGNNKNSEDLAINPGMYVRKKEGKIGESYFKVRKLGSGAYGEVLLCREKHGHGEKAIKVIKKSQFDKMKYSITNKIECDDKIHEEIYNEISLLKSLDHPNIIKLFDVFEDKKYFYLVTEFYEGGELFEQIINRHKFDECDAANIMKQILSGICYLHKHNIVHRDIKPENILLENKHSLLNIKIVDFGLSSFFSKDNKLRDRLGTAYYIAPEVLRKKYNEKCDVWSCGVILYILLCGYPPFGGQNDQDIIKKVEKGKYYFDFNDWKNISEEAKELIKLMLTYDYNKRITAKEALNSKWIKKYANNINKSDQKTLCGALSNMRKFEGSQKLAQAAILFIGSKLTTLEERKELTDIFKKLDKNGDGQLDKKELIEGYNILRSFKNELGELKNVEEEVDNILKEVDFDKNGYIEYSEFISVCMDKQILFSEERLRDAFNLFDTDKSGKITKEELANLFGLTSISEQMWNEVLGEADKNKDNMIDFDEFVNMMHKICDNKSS

[6] = biological target: Plasmodium falciparum protein kinase 6 (PK6, PF3D7_1337100) (UniProt Q8IDW1); assay: PfPK6 kinase inhibitors, biochemical, TCAMS library (AID 1159586); details: recombinant PfPK6, Kinase-Glo ATP depletion luminescence
Plasmodium falciparum protein kinase 6 (PK6, PF3D7_1337100), sequence (Q8IDW1 1-305): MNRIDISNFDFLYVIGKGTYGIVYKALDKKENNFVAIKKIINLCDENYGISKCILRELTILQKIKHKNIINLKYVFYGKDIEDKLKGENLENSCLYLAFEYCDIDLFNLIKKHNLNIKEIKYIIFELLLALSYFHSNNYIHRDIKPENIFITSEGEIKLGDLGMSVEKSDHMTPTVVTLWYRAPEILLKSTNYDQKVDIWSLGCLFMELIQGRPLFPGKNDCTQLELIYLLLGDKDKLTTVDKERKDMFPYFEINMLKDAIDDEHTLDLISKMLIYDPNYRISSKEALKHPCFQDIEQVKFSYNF

[7] = biological target: Protein kinase 7 (PK7), Plasmodium falciparum 3D7 (PF3D7_0213400) (UniProt Q7YTF7); assay: inhibition of Plasmodium PK7 catalytic activity – biochemical, TCAMS antimalarial set, Kinase-Glo luminescence (AID 1159587); details: recombinant PfPK7, Kinase-Glo ATP depletion luminescence
Protein kinase 7 (PK7), Plasmodium falciparum 3D7 (PF3D7_0213400), sequence (Q7YTF7 1-343): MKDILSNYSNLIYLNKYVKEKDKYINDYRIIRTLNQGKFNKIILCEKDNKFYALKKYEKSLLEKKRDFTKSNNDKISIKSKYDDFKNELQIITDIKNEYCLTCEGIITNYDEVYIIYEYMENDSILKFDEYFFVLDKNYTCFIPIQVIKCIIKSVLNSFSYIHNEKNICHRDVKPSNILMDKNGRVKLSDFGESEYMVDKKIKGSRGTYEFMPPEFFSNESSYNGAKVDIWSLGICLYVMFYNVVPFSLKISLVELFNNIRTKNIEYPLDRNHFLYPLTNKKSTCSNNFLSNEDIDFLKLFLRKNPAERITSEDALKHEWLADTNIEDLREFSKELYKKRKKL

[8] = biological target: Calcium-dependent protein kinase 4 (Plasmodium falciparum (isolate 3D7)) (UniProt Q8IBS5); assay: PfCDPK4 kinase inhibitors, biochemical, TCAMS library (AID 1159588; cut-off not given, nearly all actives have IC50 up to about 0.91 µM); details: recombinant PfCDPK4, Kinase-Glo ATP depletion luminescence
Calcium-dependent protein kinase 4 (Plasmodium falciparum (isolate 3D7)), sequence (Q8IBS5 whole entry, looked up): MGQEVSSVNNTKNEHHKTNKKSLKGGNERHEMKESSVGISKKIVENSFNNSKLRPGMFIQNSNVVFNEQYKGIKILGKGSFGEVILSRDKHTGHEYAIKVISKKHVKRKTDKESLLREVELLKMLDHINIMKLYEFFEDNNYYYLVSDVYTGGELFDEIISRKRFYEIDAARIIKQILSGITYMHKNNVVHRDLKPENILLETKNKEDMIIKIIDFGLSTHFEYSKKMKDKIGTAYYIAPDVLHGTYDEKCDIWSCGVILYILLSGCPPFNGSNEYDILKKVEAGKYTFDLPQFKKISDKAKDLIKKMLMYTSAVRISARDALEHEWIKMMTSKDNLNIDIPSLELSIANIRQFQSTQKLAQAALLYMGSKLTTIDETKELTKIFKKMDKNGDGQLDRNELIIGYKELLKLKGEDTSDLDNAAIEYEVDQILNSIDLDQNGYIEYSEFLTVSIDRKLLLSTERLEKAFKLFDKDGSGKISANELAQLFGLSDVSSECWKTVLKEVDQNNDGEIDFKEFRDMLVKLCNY

Row | SMILES | growth inhibition [1] | inhibition [2] | inhibition [3] [%] | growth inhibition [4] | outcome [5] | outcome [6] | outcome [7] | outcome [8]
1 | CCOC(=O)c1c(NC(=O)c2ccccc2)sc2c(O)c(CNC3CCCCC3)ccc12 | 98% (active) | 6% | 1 | 99% (active) | inactive | inactive | inactive | inactive
2 | Cc1oc(-c2ccc(Cl)cc2)cc1C(=O)NCCC1CCN(CCCCCNC(=O)/C=C/c2ccc(Cl)c(Cl)c2)CC1 | 88% (active) | 100% (active) | -4 | 100% (active) | inactive | inactive | inactive | inactive
3 | COc1ccc(C(=O)Nc2ccc3oc(-c4ccc(C(F)(F)F)cc4)cc3c2)cc1CCCN(C)C | 27% | 98% (active) | -1 | 98% (active) | inactive | inactive | inactive | inactive
4 | Fc1ccc2nc(-c3cccc(-c4ccc(CN5CCN(CCN6CCOCC6)CC5)cc4)c3)[nH]c2c1 | 100% (active) | 30% | -3 | 101% (active) | inactive | inactive | inactive | inactive
5 | CCc1cn2c3c(cc(C(=O)N[C@@H](Cc4ccccc4)[C@H](O)CNCc4ccccc4C)cc13)N(C)S(=O)(=O)CC2 | 98% (active) | 3% | 5 | 98% (active) | inactive | inactive | inactive | inactive
6 | CCN(CC)CCN(Cc1ccc(-c2ccc(C(F)(F)F)cc2)cc1)C(=O)Cn1c(CCc2ccc(F)c(F)c2F)nc(=O)c2ccc(F)cc21 | 46% | 19% | -1 | 98% (active) | inactive | inactive | inactive | inactive
7 | O=C(/C=C/c1ccc(Cl)cc1)NCCCCCN1CCCN(C(=O)Nc2cccc(Cl)c2)CC1 | 10% | 19% | -3 | 85% (active) | inactive | inactive | inactive | inactive
8 | N#Cc1ccc(C(=O)Nc2ccc(-c3cccc(CN4CCCC4)c3)cc2)cc1 | 1% | 17% | -1 | 89% (active) | inactive | inactive | inactive | inactive
9 | Oc1ccc(CN2CCC(NCc3cccc(C(F)(F)F)c3)CC2)cc1 | 64% (active) | 10% | 5 | 101% (active) | inactive | inactive | inactive | inactive
10 | Cc1ccnc(NC(c2ccc(Cl)c([N+](=O)[O-])c2)c2ccc3cccnc3c2O)c1 (stereo not given) | 57% (active) | 47% | 6 | 89% (active) | inactive | inactive | inactive | inactive
11 | CCCCCCN1CCCN(Cc2cccc(NC(=O)c3cc4ccccc4s3)c2)CC1 | 53% (active) | 31% | 6 | 88% (active) | inactive | inactive | inactive | inactive
12 | COc1ccc(-c2nc3c(NCc4ccccc4)nccc3[nH]2)c(OC)c1 | 21% | 16% | 4 | 99% (active) | inactive | inactive | inactive | inactive
13 | COC(=O)C(C)(C)Cc1c(SC(C)(C)C)c2cc(C(C)C)ccc2n1Cc1ccc(Cl)cc1 | 96% (active) | -9% | 0 | 96% (active) | inactive | inactive | inactive | inactive
14 | CCCCNc1ccc(C(=O)NC2CCN(C[C@H](O)c3ccnc4ccc(OC)cc34)CC2)cc1 | 64% (active) | 12% | -8 | 90% (active) | inactive | inactive | inactive | inactive
15 | O=C(NC1CCCCC1)N(Cc1cccc(-c2ccc(CNCCc3ccccc3)cc2)c1)C1CCN(Cc2ccccc2)CC1 | 93% (active) | 61% (active) | 4 | 93% (active) | inactive | inactive | inactive | inactive
16 | Cc1cc(NCCCCCCNc2cc(C)nc3c(C)cccc23)c2cccc(C)c2n1 | 9% | 23% | -2 | 100% (active) | inactive | inactive | inactive | inactive
17 | O=[N+]([O-])c1ccc(C=NNc2nc(Nc3ccccc3)nc(Nc3ccccc3)n2)o1 | 61% (active) | 5% | -4 | 94% (active) | inactive | inactive | inactive | inactive
18 | O=[N+]([O-])c1ccccc1C=NNc1ccnc2ccccc12 | 98% (active) | 3% | 2 | 101% (active) | inactive | inactive | inactive | inactive
19 | COc1ccc(C2C(C(=O)OC3CCCCC3)=C(C)NC3=C2C(=O)CCC3)cc1Br (stereo not given) | 94% (active) | 7% | -7 | 95% (active) | inactive | inactive | inactive | inactive
20 | Cc1onc(-c2c(Cl)cccc2Cl)c1C(=O)NC1=NC(C)(C)ON1c1ccccc1 | 36% | 6% | 1 | 97% (active) | inactive | inactive | inactive | inactive

Row | SMILES | growth inhibition [1] | inhibition [2] | inhibition [3] [%] | growth inhibition [4] | outcome [5] | outcome [6] | outcome [7] | outcome [8]
21 | COC(=O)c1ccc(CC(C)NCC(O)c2ccc(C(O)CNC(C)Cc3ccc(C(=O)OC)cc3)cc2)cc1 (stereo not given) | 13% | 24% | 1 | 88% (active) | inactive | inactive | inactive | inactive
22 | O=C(c1cc(-c2ccccc2)n[nH]1)N1CCN(S(=O)(=O)c2ccc(Cl)s2)CC1 | 81% (active) | 9% | 1 | 88% (active) | inactive | inactive | inactive | inactive
23 | COc1cc(Nc2ncnc3cc(OC)c(OC)cc23)cc([N+](=O)[O-])c1 | 6% | 8% | 8 | 97% (active) | inactive | inactive | inactive | inactive
24 | COc1ccc2ncc(F)c(CCN3CCC(NCc4ccc5c(c4)CCO5)CC3)c2n1 | 30% | 20% | 3 | 100% (active) | inactive | inactive | inactive | inactive
25 | COc1ccc2nccc([C@@H](O)CN3CCC(NC(=O)C(=O)c4c[nH]c5c(C)cccc45)CC3)c2c1 | 94% (active) | 17% | -3 | 102% (active) | inactive | inactive | inactive | inactive
26 | CCCN(CCC)CCCNc1ccc(C(=O)Nc2ccc(C(C)C)cc2)cc1[N+](=O)[O-] | 38% | 17% | -8 | 98% (active) | inactive | inactive | inactive | inactive
27 | COc1ccc(Cl)cc1C(=O)Nc1ccc(-c2nc3ccccc3[nH]2)cc1 | 39% | 42% | -7 | 92% (active) | inactive | inactive | inactive | inactive
28 | Nc1c(Cl)cc(C(O)CNCCCCCOCCCc2ccc(O)c3ncccc23)cc1Cl (stereo not given) | 12% | 65% (active) | -4 | 90% (active) | inactive | inactive | inactive | inactive
29 | CCOc1ccc(C(=O)Nc2cc(Br)c3c(c2)CNCC3)cc1C(F)(F)F | 22% | 15% | 6 | 98% (active) | inactive | inactive | inactive | inactive
30 | O=C(Nc1cccc(CN2CCCN(Cc3ccc(O)cc3)CC2)c1)c1ccc2ccccc2c1 | 78% (active) | 20% | 1 | 101% (active) | inactive | inactive | inactive | inactive
31 | COc1ccc2nc(N)nc(C)c2c1 | 1% | 5% | 5 | 90% (active) | inactive | inactive | inactive | inactive
32 | CC(C)Cn1cc(C2CCN(CCN3CCC(CNC(=O)c4ccc(NC(=O)c5cc(Cl)cc(Cl)c5)cc4)CC3)CC2)c2ccccc21 | 96% (active) | 53% (active) | -2 | 91% (active) | inactive | inactive | inactive | inactive
33 | COc1ccc(CNCc2ccc(-c3ccc(CNCCc4ccccc4)cn3)cc2)cn1 | 44% | 16% | 1 | 97% (active) | inactive | inactive | inactive | inactive
34 | CCc1c(CCNCCCCCCNCCc2ccc(OC)cc2)ccc(OC)c1OC | -1% | 16% | 8 | 98% (active) | inactive | inactive | inactive | inactive
35 | CC(C)CC1(C(=O)OC(C)(C)C)CC(C(=O)OC(C)(C)C)C(c2cccs2)N1C(=O)c1ccc(C(C)(C)C)cc1 (stereo not given) | 100% (active) | 21% | -2 | 101% (active) | inactive | inactive | inactive | inactive
36 | COc1ccc(CN2CCC(C(=O)Nc3cccc(-c4cccc(Cl)c4)c3)CC2)cc1O | 0% | 25% | -2 | 91% (active) | inactive | inactive | inactive | inactive
37 | COc1cc(C(C)C)nc2ccc(NC(=O)c3ccc(C(=O)Nc4ccc5nc(C(C)C)cc(OC)c5c4)cc3)cc12 | 72% (active) | 39% | 0 | 95% (active) | inactive | inactive | inactive | inactive
38 | O=C(NCCCCN1CCC(c2ccc(Br)cc2)CC1)c1ccc(NC(=O)c2ccc(Cl)cc2)cc1 | 86% (active) | 17% | 0 | 100% (active) | inactive | inactive | inactive | inactive
39 | COc1ccc2nccc([C@@H](O)CN3CCC(NCc4cnc5snnc5c4)C(F)C3)c2c1 (stereo not given in full) | 88% (active) | 13% | 2 | 83% (active) | inactive | inactive | inactive | inactive
40 | CN(C)c1ccc(CN2CCCC(CNC(=O)c3ccc(-c4cccc(C(F)(F)F)c4)s3)C2)cc1 (stereo not given) | 37% | 32% | 0 | 89% (active) | inactive | inactive | inactive | inactive
